# This is a sample that favours compounds with a hit; in the whole collection about 2.8% have one here.
# POLB inh – DNA polymerase beta (human) inhibition | Potency, µM (top dose mostly 114 µM), for inactives: top-dose activity change, negative = inhibition, most hits filed as inhibitors | P06746 | 340,000 tested, 1.3% active | Pol beta primer extension/strand displacement, fluorescence kinetic | AID 485314; further: potency means the concentration at half of the fitted maximal effect; on the % scale 0 is the no-effect control and ±100 the full control effect
#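 Pol beta (10 nM) and compounds were preincubated 15 min at room temperature, then 50 nM substrate (final) started primer extension/strand displacement. Reads were taken at 0 and 10 min; concentration-response data were fitted to a four-parameter Hill equation.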
# PI5P4Ka inh – blocks human PI5P4K alpha kinase activity; P48426; PI5P4Kalpha enzyme, ADP-Glo luminescence, 60 min; stronger effect = lower value; max response, %; 330,000 tested, 1.2% active; active means max response of -50% or lower; inconclusive means between -30% and -50%; inactive means -30% or higher; further: value at the top dose of about 77 µM; on the % scale 0 is the no-effect control and ±100 the full control effect
#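 PI5P4Kalpha ADP-Glo assay; 5 microM ATP final; 60 min RT reaction; HEPES pH 7.4/EGTA/CHAPS, 5% DMSO; controls lacking substrate or enzyme; luminescent end-point.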
# POLI inh – blocks human DNA polymerase iota activity; 390,000 tested, 1% active; Pol iota fluorescent replication assay, 10 min; Potency, µM (doses to about 115 µM), inactives show at the highest dose activity, negative = inhibition, usual class: inhibitors; further: potency means the concentration at half of the fitted maximal effect
#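 Pol iota at 10 nM preincubated 15 min with compounds at room temperature; reaction started with fluorescent substrate, 50 nM final. Fluorescence read kinetically at 0 and 10 min; buffer-only wells as negative control.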
# POLH inh – inhibitors of human DNA polymerase eta | Potency, µM (series often up to 114 µM), inactives show top-dose activity change, negative = inhibition, actives largely listed as inhibitors | AID 588591 | Q9Y253 | 390,000 tested, 1.2% active | recombinant Pol eta, fluorescent DNA replication assay; further: potency means the concentration at half of the fitted maximal effect; on the % scale 0 is the no-effect control and ±100 the full control effect
#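 Fluorescent replication assay: 50 nM final substrate added after a 15 min room-temperature compound preincubation with 10 nM enzyme. Signal taken at 0 min and again at 10 min.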
# PI4K2A inh – blocks human PI4K2A kinase activity | purified PI4K2A, ADP-Glo luminescence, 1 h; stronger effect = lower value | activity change, negative = inhibition, % at 76.9 µM | 420,000 tested, 0.13% active | AID 1346378; in the data active means activity change below about -50%; inconclusive means mostly about -30% to -49%;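 further: -100% = wells without enzyme as full effect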
# Target sequence (Q9BTU6 whole entry, looked up): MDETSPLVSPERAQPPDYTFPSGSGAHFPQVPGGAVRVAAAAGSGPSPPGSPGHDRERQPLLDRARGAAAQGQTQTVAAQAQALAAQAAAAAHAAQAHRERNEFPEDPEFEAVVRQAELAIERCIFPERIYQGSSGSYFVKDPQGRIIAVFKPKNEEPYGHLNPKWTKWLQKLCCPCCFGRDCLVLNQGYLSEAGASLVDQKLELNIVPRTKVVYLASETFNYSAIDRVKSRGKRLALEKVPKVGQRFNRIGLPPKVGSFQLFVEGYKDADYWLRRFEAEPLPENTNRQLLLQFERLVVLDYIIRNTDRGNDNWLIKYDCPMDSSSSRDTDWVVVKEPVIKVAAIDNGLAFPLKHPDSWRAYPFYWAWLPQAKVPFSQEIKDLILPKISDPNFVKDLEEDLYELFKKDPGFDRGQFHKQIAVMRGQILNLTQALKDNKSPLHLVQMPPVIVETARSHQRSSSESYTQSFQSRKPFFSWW
#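 Compounds are screened against recombinant PI4K2A using PI as substrate and ATP, the latter dispensed at 300 microM. Reactions run one hour at ambient temperature before ADP-Glo detection; full inhibition defined by wells lacking enzyme.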
# Pol kappa inh – inhibitors of human DNA polymerase kappa. Potency, µM (doses to about 107 µM), inactives show top-dose activity, negative = inhibition, usual class: inhibitors. Q9UBT6. 400,000 tested, 0.53% active. purified Pol kappa, fluorescent DNA synthesis assay, 10 min; further: potency means the concentration at half of the fitted maximal effect; on the % scale 0 is the no-effect control and ±100 the full control effect
#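 10 nM Pol kappa preincubated 15 min at room temperature with compounds, then reaction started with substrate at 50 nM final. Fluorescence read kinetically at 0 and 10 min; buffer-only wells served as negative control.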
# Starred values were filed as active, the others as inactive; ? = inconclusive; · = no result shown; [ ] = dose if it differs, or a comment. Unless noted, the call rests on the fitted dose curve; in most records, active means well fitted inhibition curve with a large enough effect; inconclusive means small, poorly fitted or top-dose-only effect, or another doubt; inactive means no such curve, though single readings can be large or run the other way.
SMILES,POLB inh,PI5P4Ka inh,POLI inh,POLH inh,PI4K2A inh,Pol kappa inh
CCCC1Nc2ccc(C(=O)O)cc2C2C=CCC12 (stereo not drawn),35.5µM*,-28.4,17.8µM*,8.91µM*,3.4,35.5µM*
COc1ccc(/C=N\NC(=O)c2ccc(-c3ccccc3)cc2)c(OC)c1OC,-0.8%,-8.6,29.4%,-8.0%,-4.8,-7.7%
S=c1[nH]nc(COc2ccccc2)n1/N=C/C=C/c1ccccc1,26.4%,1.6,18.3%,-20.6%,-4.6,-6.9%
O=c1c2ccccc2sn1-c1ccccc1F,·,-106.5*,·,-3.8%,-17.4,·
O=[n+]1c2c(n([O-])c3cc(F)c(N4CCCC4)cc31)CCCC2,-9.3%,-1.2,?,?,-7.1,-11.4%
COc1ccc(Cn2ccc3nc(C)c(C(=O)N4CCN(c5cc(C)ccc5C)CC4)cc3c2=O)cc1,-3.4%,·,-11.6%,-25.7%,-0.1,4.6%
CCCCn1c(NS(=O)(=O)c2ccc(C)cc2)c(S(=O)(=O)c2ccccc2)c2nc3ccccc3nc21,-27.2%[57.1 µM],-4.2,10µM*,-29.5%,1.5,-21.8%
Cc1ccc(/C=c2\sc3nc(-c4ccco4)nn3c2=O)o1,28.2µM*,-69.3*,?,3.55µM*,0.7,28.2µM*
CCCCCCc1cc2cc(-c3nnc(-c4ccccc4O)o3)c(=O)oc2cc1O,?,-29.0,?,1.78µM*,0.4,0.1%
COc1ccc(OC)c(NC(=O)Cc2coc3ccc(C(C)C)cc23)c1,?,·,-18.6%,-7.2%,-1.0,-7.3%
Cc1onc(-c2ccccc2)c1C(=O)NC(=S)Nc1sc2c(c1C#N)CCCC2,-8.7%,-20.0,?,-4.3%,19.4,-28.0%
O=C(/C(=N/N=C/c1ccc(O)c(O)c1O)c1ccccc1)c1ccccc1,3.55µM*,-65.4*,17.8µM*,?,-6.1,-31.5%
Cc1[nH]c2ccccc2c1/C=N/NC(=O)c1ccccc1,-19.1%,-21.8,-7.4%,-22.2%,1.3,1.7%
COC(c1ccccc1)(c1ccccc1)[C@H](Oc1nc(C)cc(C)n1)C(=O)O,·,·,·,·,-0.5,·
Cc1cc(C)c2oc(-c3cccc(NC(=O)COc4ccc([N+](=O)[O-])cc4)c3)nc2c1,15.3%,·,0.5%,9.6%,-0.2,-1.6%
Cc1sc2ncn(CC(=O)NCc3ccco3)c(=O)c2c1-c1ccc(F)cc1,?,?,30.3%,79.4µM*,-0.9,-13.9%
CCOC(=O)c1c2c(n(-c3ccc(OC)cc3)c1C)C(=O)C(=O)c1ccccc1-2,·,-12.4,8.91µM*,3.16µM*,?,-6.3%
O=C(NCc1ccco1)c1ccc(Cl)c(S(=O)(=O)N2CCCC2)c1,·,-21.1,35.5µM*,?,-2.8,-28.1%
CCc1ccc(NC(=O)COc2ccc(/C=C(/C#N)c3nc4ccccc4[nH]3)cc2OC)cc1,?,8.3,14.4%,?,-5.7,-28.1%
COc1ccc(NC(=O)C(c2ccc(C#N)cc2)n2c(=O)c(-c3ccco3)nc3ccccc32)cc1 (stereo not drawn),·,-26.4,·,·,-4.0,·
Cc1ccc(/C(N)=N/OC(=O)c2cccs2)cc1,-14.0%,6.4,13.3%,-13.9%,-10.9,-6.1%
O=C1c2ccccc2C(=O)N1Nc1ccccc1,38.0%,-5.9,9.8%,0.7%,4.4,-1.4%
CCCN1CNc2c(c(=O)[nH]c(=S)n2CCC)C1,·,·,-10.2%,·,·,-15.8%
O=C1C(Cl)=C(NCCCO)C(=O)c2ccccc21,-8.6%,-3.6,-7.8%,-19.6%,-12.7,-15.0%
COC(=O)CCC(=O)OC1(C)C(=O)C2=CN(Cc3ccccc3)C(c3ccc(OC)cc3)=CC2=C(Br)C1=O (stereo not drawn),·,?,?,-1.9%,-15.5,6.0%
SMILES,POLB inh,PI5P4Ka inh,POLI inh,POLH inh,PI4K2A inh,Pol kappa inh
O=C(O)/C=C\C(=O)Nc1ccc(Oc2ccccc2)cc1,-1.1%,·,1.1%,-14.6%,3.7,3.4%
Cc1cc(SCC(=O)NC(=O)NCc2ccco2)nc2ccccc12,0.1%,·,?,-16.2%,-0.6,-5.3%
COc1ccc(CN2[C@@H](CC(=O)O)c3ccc(/C=C/C(=O)O)cc3S2(=O)=O)cc1,·,·,50.1µM*,·,·,35.5µM*
O=C(CSc1nnc(-c2ccncc2)n1-c1ccccc1Cl)Nc1ccc(C(=O)O)cc1,-17.4%,-65.0*,23.1%,4.1%,1.1,-24.6%
COc1ccc(C(=O)N(c2ccc(C)cc2)S(=O)(=O)c2ccc(C)cc2)cc1,4.2%,·,8.4%,-20.8%,-0.7,-6.9%[60.1 µM]
CCC(CO)Oc1cc(NC(=O)c2ccc(F)cc2)c2ncn(C(C)C)c2c1 (stereo not drawn),·,-5.7,26.3%,-11.8%,-1.0,-17.3%
CC(=O)OCC(NC(=O)C(COCc1ccccc1)NC(=O)OC(C)(C)C)C1OC(n2cc(F)c(=O)[nH]c2=O)C(OC(C)=O)C1OC(C)=O (stereo not drawn),·,·,29.2%,·,·,-21.2%
O=C(COC(=O)c1cccnc1Cl)NCc1ccco1,15.8µM*,-11.2,?,?,2.9,-42.4%
CC(C)CNc1ncnc2nc[nH]c12,·,·,-9.7%,·,·,-2.3%
CCCCn1cc(S(=O)(=O)c2ccc(OC)cc2)c(=O)c2cc(CC)ccc21,16.9%,·,25.3%,-19.6%,-0.7,1.4%
Cc1nonc1C(=O)N/N=C/c1ccc(O)cc1O,4.1%,-13.5,57.5%,-15.6%,-79.4*,0.9%
COc1ccc(NC(=O)Cn2c(=O)n(CCCC(=O)NCc3ccccc3OC)c(=O)c3ccccc32)cc1Cl,-29.2%,·,-13.1%,5.3%,-3.9,6.9%
CCOc1cc(N2CCOCC2)c(OCC)cc1NS(=O)(=O)c1cc(NC(C)=O)ccc1OC,?,-9.1,25.1µM*,?,-11.0,?
CC(C)(C)c1ccc(C(=O)Nc2nc3nc(-c4ccccc4)cc(=O)n3[nH]2)cc1,44.7µM*,·,?,-21.0%,-0.6,-15.8%
Cc1ccc(C(=O)c2ccccc2C(=O)O)cc1C,21.7%,-2.1,139.1%,-4.7%,2.8,0.6%
COc1cccc(N2CCN(C(=O)CCS(=O)(=O)c3ccc4c(c3)oc(=O)n4C)CC2)c1,?,-11.9,70.8µM*,?,4.0,?
CCOC(=O)C1=C(O)c2ccccc2C(=O)/C1=C\c1ccc(C)cc1,-9.7%,-55.7*,?,?,1.3,-2.1%
COc1cccc(OCC(=O)NNC(=O)CCc2ccccc2)c1,8.4%,0.0,17.2%,-20.3%,2.6,-4.4%
CN1Cc2sccc2C(c2ccc(O)c(O)c2)C1 (stereo not drawn),·,·,·,·,-1.1,-13.5%[60.1 µM]
CCCCn1c(NC(=O)c2ccccc2Cl)c(C#N)c2nc3ccccc3nc21,0.5%,-4.4,3.55µM*,20µM*,-26.2,-10.5%
COc1ccc(OC)c(/C=N/NC(=O)c2[nH]nc3c2CCc2ccccc2-3)c1,?,-50.5*,-8.1%,16.7%,-1.9,-16.8%
